Data published in the supplement of paper PMC6555819.

Assays:
Assay in all cases: PBM binding z-score (relative to random genomic background probes); higher = stronger binding; sequences stand for … in GC…GCGATTGACAGCGTAGAATGAAGG
[1] = tested on: FXR:RXRa (NR concentration 270 nM, RXRa partner concentration 90 nM)
Procedure, shortened: (§1)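 Custom Agilent 4×180K protein-binding microarrays carried double-stranded probes, each with a 34-nt variable region. These regions held direct-repeat seeds, single-nucleotide variants, half-site ablations and random human genomic background sequences. Ligand-free nuclear receptor dimers were incubated on the arrays for 1 h, antibodies against each partner (one per run) detected binding, and scanned fluorescence was regression-normalized. Binding z-scores take the random background probes as reference.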

[2] = tested on: LXRa:RXRa (NR concentration 270 nM, RXRa partner concentration 90 nM)
Procedure, shortened: as §1

[3] = tested on: LXRa homodimer (NR concentration 270 nM)
Procedure, shortened: as §1

[4] = tested on: LXRb:RXRa (NR concentration 270 nM, RXRa partner concentration 90 nM)
Procedure, shortened: as §1

[5] = tested on: LXRb homodimer (NR concentration 270 nM)
Procedure, shortened: as §1

[6] = tested on: PPARa:RXRa (NR concentration 270 nM, RXRa partner concentration 90 nM)
Procedure, shortened: as §1

[7] = tested on: PPARg:RXRa (NR concentration 180 nM, RXRa partner concentration 90 nM)
Procedure, shortened: as §1

[8] = tested on: PPARg:RXRa 270nM:90nM, anti-RXR (NR concentration 270 nM, RXRa partner concentration 90 nM)
Procedure, shortened: as §1

[9] = tested on: PPARg:RXRa 30nM:10nM, anti-RXR (NR concentration 30 nM, RXRa partner concentration 10 nM)
Procedure, shortened: as §1

[10] = tested on: PPARg:RXRa 90nM:30nM, anti-RXR (NR concentration 90 nM, RXRa partner concentration 30 nM)
Procedure, shortened: as §1

Row | Sequence | PBM binding z-score [1] | PBM binding z-score [2] | PBM binding z-score [3] | PBM binding z-score [4] | PBM binding z-score [5] | PBM binding z-score [6] | PBM binding z-score [7] | PBM binding z-score [8] | PBM binding z-score [9] | PBM binding z-score [10]
1 | TCTGCTAGGTCAGTTGGTCAGCTCACGAGCTGCC | 1.02 | 0.925 | -0.62 | 0.62 | 0.255 | 1.53 | 0.508 | 1.87 | 1.28 | 1.87
2 | ATTATTAGTTGAGACGAGGGCAACCGATAGGTTG | 1.13 | 0.675 | 1.08 | 0.406 | 0.941 | 0.603 | 0.713 | 0.504 | 0.68 | 0.781
3 | ACTATGAGTTGAGACGAGGGCAACCGATAGGTTG | 1.25 | 0.578 | -0.194 | 0.311 | -0.0217 | 0.709 | 0.835 | 0.44 | 0.0728 | 0.0976
4 | CAGACTAGGTCAGGGCCAGTATAGGAGGAACGTT | 1.14 | 0.664 | -0.52 | 0.152 | -0.575 | 2.57 | 3.84 | 3.65 | 1.04 | 2.5
5 | ATCTCTAGGGAAAGTTCAGTGAAAGATCGATAGA | 0.806 | 1.28 | 0.993 | 0.942 | 0.681 | 1.42 | 0.591 | 1.84 | 0.725 | 1.51
6 | GCTAGCAGGCCATTTGTGTCACTCAATGACGGGC | -0.539 | -0.568 | -1.12 | -1.03 | -0.864 | -0.398 | 0.274 | -0.38 | -0.669 | -0.744
7 | CCGACTGGGGCAGAAAGGTTACCGTACCATCCGG | 0.26 | 0.695 | -0.0357 | 1.01 | -1.05 | 2.4 | 1.54 | 2.95 | 0.724 | 2.38
8 | GCGACTGGGGCATCAGCTGGTTACCATAACTTAA | -0.422 | -0.589 | -0.452 | 0.296 | -0.935 | 0.397 | 0.563 | 0.562 | -0.565 | 0.127
9 | TAGCCTAGGGCAGATCGGGCCAGTATACGCTATA | -0.551 | -0.549 | -0.559 | -0.757 | -1.16 | -0.359 | 0.168 | -0.585 | -0.695 | -0.348
10 | TCATATAGGTCATACAGGTGAAAGTCGGCATCTA | 6.18 | 5.45 | 1.98 | 4.49 | 1.72 | 5.68 | 7.05 | 6.57 | 5.26 | 6.25
11 | TATACAGGGGCAAAGGCCAGAGTACGAATGTCGA | 0.799 | 1.07 | 0.0951 | 1.34 | 1.92 | 2.84 | 4.54 | 5.09 | 3.45 | 4.92
12 | CCCTACGGGTCACGAGGTTATAGCACGACGAGCG | 6.43 | 4.68 | 0.337 | 4.01 | -0.522 | 5.71 | 6.58 | 6.23 | 2.52 | 4.88
13 | ATCGAAAGGTCGACGAAGTGAGTATACACCGTTT | 3.64 | 2.87 | -0.00377 | 2.49 | 0.429 | 3.98 | 2.23 | 2.51 | 0.7 | 1.46
14 | TCTATTAGTTGATTGGGGCAACCGAAACAGCGGA | 1.22 | 0.791 | 0.363 | 1.23 | 1.1 | 1.17 | 0.235 | 1.91 | 3.65 | 2.85
15 | ACTAGCAGGCCAAGTTTGGGTCACTAAAACAAAG | 0.0701 | 0.104 | -0.274 | 0.749 | -0.496 | 1.58 | 0.26 | 0.637 | -0.145 | 0.427
16 | CGAACGAGGGCTTGAGTTGATAGCAAATGCCGAT | -0.357 | -0.589 | -0.512 | -0.688 | -0.924 | -0.425 | 0.25 | -0.478 | -0.548 | -0.639
17 | GCTGCTAGGTCAACTGATGGTCAGCTATAGCTCG | 4.54 | 3.25 | 0.314 | 2.01 | 0.25 | 3.81 | 2.88 | 3.13 | 0.633 | 2.16
18 | CCTAGTTAGTCAAGGTCACACACGCTATAGGTAC | 4.07 | 4.91 | 3.93 | 3.98 | 1.49 | 3.99 | 2.29 | 2.75 | 1.02 | 1.79
19 | TGTAAAAGTTCAAAGGTAACGTAAGTATCCACAC | 6.54 | 6.21 | 4.26 | 4.37 | 1.88 | 5.54 | 6.22 | 6.14 | 3.76 | 5.5
20 | CCAACTGGGCCAAAGGTCATTGATTCCAATGCTC | 4.93 | 4.78 | 3.93 | 4.85 | 0.383 | 6.66 | 12.4 | 10.4 | 10.8 | 11.4
21 | CCTGCTAGGTCAATGGTCAGGTAAAGCAGCTCGC | 3.13 | 2.29 | -0.153 | 1.46 | -0.313 | 3.36 | 4.48 | 5.09 | 2.62 | 4.62
22 | TCTCGGAGGACACAAAAGGTCAGAGCTCGACATC | 2.8 | 4.16 | 2.83 | 3.27 | 0.142 | 3.53 | 1.51 | 2.66 | 2.44 | 2.62
23 | CAAACTAGTTCACAGAGGTCAAAGTCCGTGCGTA | 5.85 | 6.23 | 7.12 | 5.68 | 2.36 | 5.3 | 3.87 | 5.02 | 2.33 | 4.18
